DT40 TDP1 CPT: growth inhibition of DT40 Tdp1-/-;hTDP1 cells with camptothecin (screen for TDP1 inhibitors); chicken DT40 Tdp1-/-;hTDP1 cells + 20 nM CPT, ATP luminescence, 48 h; Potency, µM (top dose mostly 46.2 µM), for the others: top-dose activity change, negative = growth inhibition, hits mostly inhibitors; 12% of 420,000 active; AID 686979; note: nearly all actives have a fitted effect of over 55% in size
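Cell growth measured by CellTiter-Glo luminescence after a minimum 48 h, 37 C compound exposure with 20 nM CPT in Tdp1-knockout DT40 cells stably expressing hTDP1, seeded 400/well; qHTS titration format.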
HT1080-NT tox: kills 2HG-producing HT-1080-NT fibrosarcoma cells; HT-1080-NT fibrosarcoma viability, CellTiter-Glo ATP luminescence, 48 h; Potency, µM (top dose mostly 46.1 µM), without a hit: at the highest dose activity, negative = less viability, hits mostly cytotoxic; 1.6% of 360,000 active;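 note: NT is the 2HG producing partner of a matched IDH1 knockdown line; 0% = DMSO-treated cells and -100% = media-only wells without cells; nearly all actives have a fitted effect of over 55% in size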
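Fibrosarcoma NT cells, 750 per well in 5% FBS RPMI, were exposed to compound for 48 hours. Viability: CellTiter-Glo luminescence.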
KB-3-1 tox: KB-3-1 parental cell cytotoxicity; AID 1347075; KB-3-1 viability, CellTiter-Glo ATP luminescence, 72 h; 1.4% of 400,000 active; Potency, µM (titrated, usually from 46.1 µM), most hits filed as cytotoxic; note: nearly all actives have a fitted effect of over 60% in size
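Multi-concentration cytotoxicity screen in KB-3-1 cells grown in DMEM lacking phenol red with 10% FBS. After 72 h at 37 °C with compound, ATP-dependent luminescence was recorded.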
TDP1 cell noCPT: qHTS for Inhibitors of human tyrosyl-DNA phosphodiesterase 1 (TDP1): qHTS in cells in absence of CPT. DT40 Tdp1-/- hTDP1 cells, no CPT, ATP luminescence, 48 h. Potency, µM (highest dose often 46.2 µM), without a hit: at the highest dose activity change, negative = growth inhibition, hits mostly inhibitors. 15% of 420,000 active; note: nearly all actives have a fitted effect of over 55% in size
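Growth kinetics read by CellTiter-Glo luminescence after ≥48 hr at 37 °C. Cells: DT40 Tdp1-/- stably carrying human TDP1, 400 per well, compound exposure in the absence of CPT (DMSO vehicle).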
KB-V1 cytotox: KB-V1 MDR subline cytotoxicity. 3.4% of 400,000 active. Potency, µM (top dose mostly 46.1 µM), actives largely listed as cytotoxic. KB-V1 MDR cells viability, CellTiter-Glo, 72 h; note: nearly all actives have a fitted effect of over 60% in size
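KB-V1 MDR subline cells in DMEM (phenol-red free, 10% FBS) exposed to compounds in qHTS concentration series for 72 h at 37 degrees C. Viability read by CellTiter-Glo luminescence; concentration-effect curves fitted after normalization and correction.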
HT1080 IDH1KD tx: toxicity to HT-1080 IDH1 knockdown cells (counter line); HT-1080 IDH1 knockdown viability, ATP luminescence, 48 h; AID 686971; 2% of 360,000 active; Potency, µM (doses to about 46.1 µM), for the others: at the highest dose activity, negative = toxicity, actives largely listed as cytotoxic;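 note: 0% = DMSO wells and -100% = cell-free medium wells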
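Knockdown cells (IDH1KD HT-1080) received compounds 2 h after plating at 750 cells/well and were kept 48 h at 37 °C in 5% FBS RPMI. A CellTiter-Glo luminescence read gave % activity for curve fitting.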
The depositor's hits bear a star; i = inactive; ? = inconclusive; . = no result shown; [ ] = dose if it differs, or a comment. Most compounds without a hit are left out; they make up all but 19% or so of the library. Calls come from the whole dose curve; as a rule, active = well fitted curve in the direction sought with a large enough effect; inconclusive = small, poorly fitted or top-dose-only effect, or another doubt; inactive = no such curve, though single readings can be large; an effect the other way counts as inactive or inconclusive. Unless noted, % is set by controls: 0 for no effect and ±100 for the full control effect; potency is the fitted concentration of half-maximal effect.

SMILES	DT40 TDP1 CPT	HT1080-NT tox	KB-3-1 tox	TDP1 cell noCPT	KB-V1 cytotox	HT1080 IDH1KD tx
COc1ccc(CCNC(=O)CSc2cn(CCNC(=O)c3ccccc3F)c3ccccc23)cc1OC	?	.	?	?	i	.
CN(C)c1cccc(C(=O)Nc2nc3ccccc3[nH]2)c1	?	-28.9%	?	11.6µM*	?	?
COc1ccc(C(=O)[C@@H]2CC[C@](C)(C(=O)O)C2(C)C)cc1	3.0%	13.8%	i	4.6%	i	22.4%
O=C(NCc1ccccc1Cl)C(=O)NCC(c1ccc2c(c1)OCO2)N1CCOCC1 (stereo not given)	?	.	i	?	i	.
CCCCCc1ccc(OCCOCCn2c[n+](C)c3ccccc32)c(CCCCC)c1	2.31µM*	?	18.4µM*	2.06µM*	i	?
CCOc1ccc2ccccc2c1C(=O)Nc1cc(=O)n(C)c(=O)n1C	-14.5%	-3.4%	i	-17.9%	i	7.2%
S=c1[nH]nc(Cc2ccccc2)n1Cc1ccco1	-29.1%	35.5µM*	i	-9.1%	?	?
COc1ccc(C)cc1Nc1n[n+](-c2ccccc2)c(-c2cc([N+](=O)[O-])cc(OC)c2O)s1	20.6µM*	0.0%	i	?	i	1.7%
COc1ccccc1NC(=O)c1ccc2c(=O)n3c(nc2c1)CCC3	-9.7%	2.2%	?	?	i	7.4%
COc1ccc(CN2C(=O)C(CC(=O)NCCCCc3ccccc3)CC(C(=O)N(C)C)=C2C)cc1 (stereo not given)	?	1.7%	i	18.4µM*	i	15.8%
CNC(=O)C1CCC(Cn2c(=O)c3sccc3n(CC(=O)N3CCC(C)CC3)c2=O)CC1 (stereo not given)	2.2%	.	i	1.2%	?	.
Cc1cc(C)nc(N/N=C/c2ccccc2)n1	-18.7%	8.2%	i	-11.1%	i	-0.7%
Cn1cc(C(=O)NCCc2ccccc2)c(=O)c2cc(S(=O)(=O)N3CCCCCC3)ccc21	-15.1%	.	i	?	i	.
COc1cc(C)nc(NCc2ccccc2)n1	?	0.0%	i	?	i	-10.5%
Cc1c(Cl)cccc1NC(=O)c1ncn[nH]1	5.7%	8.2%	i	10.0%	i	5.8%
Oc1ccc(Cl)cc1C1C=C(c2ccc3c(c2)OCO3)NC(c2ccc(Cl)cc2)N1 (stereo not given)	3.98µM*	.	i	6.31µM*	i	.
Cc1ccc(NC(=O)CN2C(=O)COc3ccc(S(=O)(=O)NC4CCCC4)cc32)cc1N(C)C	-24.8%	.	i	?	i	.
Cc1ccc(S(=O)(=O)N(CC(=O)Nc2ccc(Cl)c([N+](=O)[O-])c2)C2CCCCC2)cc1	?	-1.3%	?	?	4.61µM*	-22.9%
O=C(Nc1ccc2oc(-c3ccc4ccccc4c3)nc2c1)c1cccc(Cl)c1Cl	8.2µM*	.	i	5.17µM*	i	.
CCOC(=O)c1c(NC(=O)CSc2nnnn2-c2ccccc2OCC)sc2c1CC(C)(C)NC2(C)C	?	?	?	14.6µM*	?	?
COc1cccc(C2C(C(=O)Nc3ccccc3)=C(C)Nc3nc(-c4ccccc4)nn32)c1OC (stereo not given)	16.4µM*	.	i	?	?	.
O=C(NCc1ccco1)c1cc2n(n1)C(C(F)(F)F)CC(c1ccc(Cl)c(Cl)c1)N2 (stereo not given)	?	-19.4%	i	?	i	-15.8%
CNC(=O)c1cc2c(ccc3ccccc32)o1	1.8%	1.3%	i	0.3%	i	1.1%
O=C(COc1ccccc1)Nc1ccc2[nH]c(=O)[nH]c2c1	-0.3%	14.0%	i	23.9%	i	-2.3%
COC(=O)CC/C(O)=C1\C(=O)CC(C)(C)CC1=Nc1ccccc1OC	23.1µM*	-17.1%	?	?	?	?
SMILES	DT40 TDP1 CPT	HT1080-NT tox	KB-3-1 tox	TDP1 cell noCPT	KB-V1 cytotox	HT1080 IDH1KD tx
COc1cccc(NC(=O)c2sc3nc(N4CCOCC4)c4c(c3c2N)CCCC4)c1	25.9µM*	-0.5%	i	23.1µM*	i	-4.3%
CSc1nc(NC(C)(C)C)nc(Oc2ccc(=O)n(C)n2)n1	-12.2%	23.9%	i	-25.4%	i	10.0%
CN1CCN2c3ncccc3Cc3ccccc3C2C1 (stereo not given)	15.9%	15.4%	i	10.8%	i	-0.1%
Cn1nc(C(=O)Nc2ccc(S(=O)(=O)NCc3ccco3)cc2)c2ccccc2c1=O	?	-8.9%	i	?	i	-0.5%
Cc1cc(F)ccc1NC(=O)C1CCCN(c2nnc(-n3c(C)ccc3C)s2)C1 (stereo not given)	20.6µM*	.	i	16.4µM*	?	.
COc1ccc(NC(=O)c2cccc3c(-c4ccc(O)c(OC)c4)coc23)cc1	?	?	i	18.4µM*	?	?
COc1ccc(C(O)Cn2ccsc2=NC(C)=O)cc1 (stereo not given)	23.1µM*	?	?	?	?	11.6µM*
CCCCOc1ccc(CNC(=O)c2cccc(NC(=O)N3CCSc4ncccc43)c2)cc1	?	.	?	16.4µM*	i	.
Cc1ccc(N2CCN(C(=O)c3[nH]c(C(F)(F)F)nc3-c3ccccc3)CC2)cc1	?	-23.1%	i	?	i	-27.6%
O=C(c1ccccc1Br)N1CCc2c([nH]c3ccccc23)C1	-24.6%	-2.4%	i	-15.0%	i	-0.3%
Cc1onc(-c2ccccc2Cl)c1C(=O)NC(=S)Nc1ccccc1C(N)=O	25.9µM*	3.9%	i	?	?	12.7%
Cc1c(C(=O)N2CC(C)OC(C)C2)sc2nc(-c3ccc(F)cc3)cn12 (stereo not given)	?	18.6%	?	18.4µM*	8.2µM*	-3.6%
COc1cccc(NC(=O)COC(=O)CCCC2=NS(=O)(=O)c3ccccc3N2)c1	-0.1%	0.7%	i	23.3%	i	-11.5%

Screens as filed in PubChem.
